Drawing on PMC9911399, “Two distinct binding modes provide the RNA-binding protein RbFox with extraordinary sequence specificity”, this text covers binding signal for 36 molecules.

Substitutions are numbered along the chain they refer to; changes in the protein carry UniProt numbers. Whole data set: some 16,000 sequences, median “ka relative to ugcaugu” near 0.0091, cut for the highest 2% near 0.032. What follows is part of a selection rich in the highest values, with near analogues and random picks from the rest.

T1: RBFOX1 RRM (Homo sapiens, UniProt Q9NWB1 109-208)
T1 sequence: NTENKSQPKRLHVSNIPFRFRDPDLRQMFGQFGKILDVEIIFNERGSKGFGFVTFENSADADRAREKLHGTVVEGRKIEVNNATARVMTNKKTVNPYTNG

B1: GACGAUG (DNA:RNA)
RNA: GGGAGACCGGAAUUCAGAUUGUCCGACGAUGUUAAAUCCCGUCGUAGCCACCA
DNA 1: CAATCTGAATTCCGGTCTCCC
DNA 2: TGGTGGCTACGACGGGATT
B2: AAAUAUU (DNA:RNA)
RNA: B1 RNA with G25A, C27A, G28U, G31U
DNA 1: CAATCTGAATTCCGGTCTCCC
DNA 2: TGGTGGCTACGACGGGATT
B3: CUUGAAA (DNA:RNA)
RNA: B1 RNA with G25C, A26U, C27U, U30A, G31A
DNA 1: CAATCTGAATTCCGGTCTCCC
DNA 2: TGGTGGCTACGACGGGATT
B4: CGUUCGG (DNA:RNA)
RNA: B1 RNA with G25C, A26G, C27U, G28U, A29C, U30G
DNA 1: CAATCTGAATTCCGGTCTCCC
DNA 2: TGGTGGCTACGACGGGATT
B5: GUCGUGC (DNA:RNA)
RNA: B1 RNA with A26U, A29U, U30G, G31C
DNA 1: CAATCTGAATTCCGGTCTCCC
DNA 2: TGGTGGCTACGACGGGATT
B6: UGCUUAU (DNA:RNA)
RNA: B1 RNA with G25U, A26G, G28U, A29U, U30A, G31U
DNA 1: CAATCTGAATTCCGGTCTCCC
DNA 2: TGGTGGCTACGACGGGATT
B7: UUGGUGC (DNA:RNA)
RNA: B1 RNA with G25U, A26U, C27G, A29U, U30G, G31C
DNA 1: CAATCTGAATTCCGGTCTCCC
DNA 2: TGGTGGCTACGACGGGATT
B8: UGCUUGU (DNA:RNA)
RNA: B1 RNA with G25U, A26G, G28U, A29U, U30G, G31U
DNA 1: CAATCTGAATTCCGGTCTCCC
DNA 2: TGGTGGCTACGACGGGATT
B9: UGAUUGG (DNA:RNA)
RNA: B1 RNA with G25U, A26G, C27A, G28U, A29U, U30G
DNA 1: CAATCTGAATTCCGGTCTCCC
DNA 2: TGGTGGCTACGACGGGATT
B10: GUGCUUG (DNA:RNA)
RNA: B1 RNA with A26U, C27G, G28C, A29U
DNA 1: CAATCTGAATTCCGGTCTCCC
DNA 2: TGGTGGCTACGACGGGATT
B11: UUGCUCG (DNA:RNA)
RNA: B1 RNA with G25U, A26U, C27G, G28C, A29U, U30C
DNA 1: CAATCTGAATTCCGGTCTCCC
DNA 2: TGGTGGCTACGACGGGATT
B12: UUGCUCC (DNA:RNA)
RNA: GGGAGACCGGAAUUCAGAUUGUCCUUGCUCCUUAAAUCCCGUCGUAGCCACCA
DNA 1: CAATCTGAATTCCGGTCTCCC
DNA 2: TGGTGGCTACGACGGGATT
B13: UCCUGCU (DNA:RNA)
RNA: B12 RNA with U26C, G27C, C28U, U29G, C31U
DNA 1: CAATCTGAATTCCGGTCTCCC
DNA 2: TGGTGGCTACGACGGGATT
B14: UCCGUGC (DNA:RNA)
RNA: B12 RNA with U26C, G27C, C28G, C30G
DNA 1: CAATCTGAATTCCGGTCTCCC
DNA 2: TGGTGGCTACGACGGGATT
B15: UUGCCCG (DNA:RNA)
RNA: B12 RNA with U29C, C31G
DNA 1: CAATCTGAATTCCGGTCTCCC
DNA 2: TGGTGGCTACGACGGGATT
B16: UGCUUGG (DNA:RNA)
RNA: B1 RNA with G25U, A26G, G28U, A29U, U30G
DNA 1: CAATCTGAATTCCGGTCTCCC
DNA 2: TGGTGGCTACGACGGGATT
B17: UUUCUUU (DNA:RNA)
RNA: B12 RNA with G27U, C30U, C31U
DNA 1: CAATCTGAATTCCGGTCTCCC
DNA 2: TGGTGGCTACGACGGGATT
B18: UUGUCUG (DNA:RNA)
RNA: B12 RNA with C28U, U29C, C30U, C31G
DNA 1: CAATCTGAATTCCGGTCTCCC
DNA 2: TGGTGGCTACGACGGGATT
B19: GACUUAC (DNA:RNA)
RNA: B1 RNA with G28U, A29U, U30A, G31C
DNA 1: CAATCTGAATTCCGGTCTCCC
DNA 2: TGGTGGCTACGACGGGATT
B20: AGCGCCC (DNA:RNA)
RNA: B1 RNA with G25A, A26G, A29C, U30C, G31C
DNA 1: CAATCTGAATTCCGGTCTCCC
DNA 2: TGGTGGCTACGACGGGATT
B21: GAUUAAA (DNA:RNA)
RNA: B1 RNA with C27U, G28U, U30A, G31A
DNA 1: CAATCTGAATTCCGGTCTCCC
DNA 2: TGGTGGCTACGACGGGATT
B22: CAAACAU (DNA:RNA)
RNA: B1 RNA with G25C, C27A, G28A, A29C, U30A, G31U
DNA 1: CAATCTGAATTCCGGTCTCCC
DNA 2: TGGTGGCTACGACGGGATT
B23: UAGGGUA (DNA:RNA)
RNA: B1 RNA with G25U, C27G, A29G, G31A
DNA 1: CAATCTGAATTCCGGTCTCCC
DNA 2: TGGTGGCTACGACGGGATT
B24: CGGCUCA (DNA:RNA)
RNA: B12 RNA with U25C, U26G, C31A
DNA 1: CAATCTGAATTCCGGTCTCCC
DNA 2: TGGTGGCTACGACGGGATT
B25: AUGGGUC (DNA:RNA)
RNA: B12 RNA with U25A, C28G, U29G, C30U
DNA 1: CAATCTGAATTCCGGTCTCCC
DNA 2: TGGTGGCTACGACGGGATT
B26: ACGAACG (DNA:RNA)
RNA: B1 RNA with G25A, A26C, C27G, G28A, U30C
DNA 1: CAATCTGAATTCCGGTCTCCC
DNA 2: TGGTGGCTACGACGGGATT
B27: GAGUUAU (DNA:RNA)
RNA: B1 RNA with C27G, G28U, A29U, U30A, G31U
DNA 1: CAATCTGAATTCCGGTCTCCC
DNA 2: TGGTGGCTACGACGGGATT
B28: UGAUUGC (DNA:RNA)
RNA: B12 RNA with U26G, G27A, C28U, C30G
DNA 1: CAATCTGAATTCCGGTCTCCC
DNA 2: TGGTGGCTACGACGGGATT
B29: UGCUUGC (DNA:RNA)
RNA: B12 RNA with U26G, G27C, C28U, C30G
DNA 1: CAATCTGAATTCCGGTCTCCC
DNA 2: TGGTGGCTACGACGGGATT
B30: CUGCUAG (DNA:RNA)
RNA: B12 RNA with U25C, C30A, C31G
DNA 1: CAATCTGAATTCCGGTCTCCC
DNA 2: TGGTGGCTACGACGGGATT
B31: UGCUUAA (DNA:RNA)
RNA: B12 RNA with U26G, G27C, C28U, C30A, C31A
DNA 1: CAATCTGAATTCCGGTCTCCC
DNA 2: TGGTGGCTACGACGGGATT
B32: UGCUAGU (DNA:RNA)
RNA: B1 RNA with G25U, A26G, G28U, U30G, G31U
DNA 1: CAATCTGAATTCCGGTCTCCC
DNA 2: TGGTGGCTACGACGGGATT
B33: UGCUUGA (DNA:RNA)
RNA: B12 RNA with U26G, G27C, C28U, C30G, C31A
DNA 1: CAATCTGAATTCCGGTCTCCC
DNA 2: TGGTGGCTACGACGGGATT
B34: CUAGUUG (DNA:RNA)
RNA: B1 RNA with G25C, A26U, C27A, A29U
DNA 1: CAATCTGAATTCCGGTCTCCC
DNA 2: TGGTGGCTACGACGGGATT
B35: UUGAUGC (DNA:RNA)
RNA: B12 RNA with C28A, C30G
DNA 1: CAATCTGAATTCCGGTCTCCC
DNA 2: TGGTGGCTACGACGGGATT
B36: UUGCUGC (DNA:RNA)
RNA: B12 RNA with C30G
DNA 1: CAATCTGAATTCCGGTCTCCC
DNA 2: TGGTGGCTACGACGGGATT

This assay concerns the target T1, RBFOX1 RRM. Description: EMSA; HiTS-Eq, 1 nM pool, 10 min; buffer printed only for the single-RNA assays: 10 mM Tris pH 7.5, 150 mM NaCl, 3.4 mM EDTA, 0.001% NP-40, 30 C. Particulars: tags: His6 N-terminal (pET28a); label: 5' 32P. The gist of the method: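 A pool of RNA with 7 randomized nucleotides, 5′-radiolabelled and with DNA-annealed flanks, was equilibrated at 1 nM for 10 min in 50 µL with purified RbFox RRM, wild type or mutant, across increasing protein concentrations. Free RNA was separated by 8% native PAGE, excised, reverse-transcribed, barcoded by PCR and sequenced. Relative association constants were obtained from read-count changes of each RNA species versus the control reaction and normalised to the cognate motif.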
Background: A gel shift assay detects complexes by their altered migration in electrophoresis.
For the molecule B1, the binding signal was 0.0266 KA relative to UGCAUGU.
To B2 belongs 0.00092 KA relative to UGCAUGU; to B3, 0.00785 KA relative to UGCAUGU; to B4, 0.0132 KA relative to UGCAUGU.
With B5, the binding signal was 0.0206 KA relative to UGCAUGU.
On to B6, for which the binding signal is 0.0138 KA relative to UGCAUGU.
Turning to B7, the binding signal was 0.0277 KA relative to UGCAUGU.
In the case of B8 it was 0.0532 KA relative to UGCAUGU; in that of B9, 0.0223 KA relative to UGCAUGU.
In the case of B10 it was 0.053 KA relative to UGCAUGU; in that of B11, 0.0477 KA relative to UGCAUGU.
In the case of B12, the binding signal is 0.0158 KA relative to UGCAUGU.
For B13, the binding signal is 0.0144 KA relative to UGCAUGU.
To B14 belongs 0.0168 KA relative to UGCAUGU.
In the case of B15 it was 0.0225 KA relative to UGCAUGU.
In the case of B16, the binding signal is 0.0481 KA relative to UGCAUGU.
Regarding B17, the binding signal is 0.0113 KA relative to UGCAUGU.
In the case of B18 it was 0.0312 KA relative to UGCAUGU; in that of B19, 0.00749 KA relative to UGCAUGU; in that of B20, 0.00884 KA relative to UGCAUGU.
In the case of B21 it was 0.00427 KA relative to UGCAUGU.
In the case of B22 it was 0.000358 KA relative to UGCAUGU.
For the molecule B23, the binding signal was 0.0162 KA relative to UGCAUGU.
To B24 belongs 0.00697 KA relative to UGCAUGU.
For B25, the binding signal was 0.0197 KA relative to UGCAUGU.
For the molecule B26, the binding signal was 0.0126 KA relative to UGCAUGU.
To B27 belongs 0.00747 KA relative to UGCAUGU; to B28, 0.0265 KA relative to UGCAUGU.
B29: the binding signal was 0.088 KA relative to UGCAUGU.
To B30 belongs 0.0317 KA relative to UGCAUGU; to B31, 0.0138 KA relative to UGCAUGU.
To B32 belongs 0.0309 KA relative to UGCAUGU; to B33, 0.0378 KA relative to UGCAUGU.
In the case of B34 it was 0.0137 KA relative to UGCAUGU; in that of B35, 0.0187 KA relative to UGCAUGU; in that of B36, 0.0167 KA relative to UGCAUGU.
